Screens (PubChem BioAssay)
VP16 counter = Gal4-VP16 reporter inhibition counter-screen. Drosophila S2 Gal4-VP16 UAS-luciferase, luminescence, 20 h. Potency, µM (titrated, usually from 53.6 µM), most hits filed as inhibitors. 3.5% of 310,000 active. AID 2546;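 note: Gal4-VP16 expression switched on by copper sulfate through the metallothionein promoter; nearly all actives have a fitted effect of over 50% in size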
Six1-Eya2 blk = Six1/Eya2 interaction inhibition. 0.56% of 360,000 active. activity change, % (no concentration beside the values). Q15475+O00167. AlphaScreen GST-Six1/His-Eya2 binding, biochemical; active compounds read low; in the data active = activity change below about -65%; inconclusive = mostly about -30% to -63%
Target sequence (O00167 whole entry, looked up): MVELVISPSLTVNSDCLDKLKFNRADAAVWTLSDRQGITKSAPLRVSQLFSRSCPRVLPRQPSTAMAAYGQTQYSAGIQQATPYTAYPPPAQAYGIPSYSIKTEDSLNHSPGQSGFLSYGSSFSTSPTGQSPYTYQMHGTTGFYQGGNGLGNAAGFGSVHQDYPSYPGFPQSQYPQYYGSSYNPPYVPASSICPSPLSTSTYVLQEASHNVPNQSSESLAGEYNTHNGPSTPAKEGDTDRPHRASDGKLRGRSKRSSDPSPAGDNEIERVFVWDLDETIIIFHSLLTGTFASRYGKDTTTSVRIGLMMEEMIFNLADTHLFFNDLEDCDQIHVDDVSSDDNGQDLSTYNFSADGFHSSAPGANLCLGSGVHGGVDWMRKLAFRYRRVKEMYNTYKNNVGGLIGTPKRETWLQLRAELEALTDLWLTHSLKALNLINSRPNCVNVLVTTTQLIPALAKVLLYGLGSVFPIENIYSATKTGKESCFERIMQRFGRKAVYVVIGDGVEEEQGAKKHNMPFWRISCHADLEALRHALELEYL
Target sequence (Q15475 whole entry, looked up): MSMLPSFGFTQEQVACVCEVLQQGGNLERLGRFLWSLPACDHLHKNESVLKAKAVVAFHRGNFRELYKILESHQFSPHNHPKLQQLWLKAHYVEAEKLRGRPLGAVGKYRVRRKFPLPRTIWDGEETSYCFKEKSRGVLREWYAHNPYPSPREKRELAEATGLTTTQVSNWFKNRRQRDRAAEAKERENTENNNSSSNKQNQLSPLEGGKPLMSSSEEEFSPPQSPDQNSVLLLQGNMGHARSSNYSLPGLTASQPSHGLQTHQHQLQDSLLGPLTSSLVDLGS
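GST-Six1 + His-Eya2 (5X stock: 250/500 nM); Tris pH 8.0, 300 mM NaCl, 0.05% BSA, 0.02% Tween 20; GSH donor/Ni acceptor beads; 1 h 37 °C dark; AlphaScreen readout.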
p53 reactivation = restores transcriptional activity of mutant p53 | 0.063% of 320,000 active | Potency, µM (top dose mostly 92.2 µM), hits mostly activators | AID 504706 | H1299 p53-A138V BP100-luciferase reporter, luminescence, 24 h; note: nearly all actives have a fitted effect of over 45% in size
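p53-null H1299 cells stably carrying temperature-sensitive p53-A138V and a BP100-luciferase reporter were pinned with compounds (4-point, 1:5 series) and held 24 hrs at 37 deg C. Luminescence was read 10 min after detection reagent.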
CtBP-E1A inh = blocks the CtBP interaction with E1A. AlphaScreen GST-E1A/His-CtBP binding, 1536-well; active compounds read low. activity change, % (concentration not given with the values). 0.49% of 340,000 active; in the data active = activity change below about -65%; inconclusive = mostly about -30% to -63%
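Steps: dispense buffer (Tris pH 8.0, NaCl 300 mM, TCEP 1 mM, BSA, Tween 20); add 5X protein mix (GST-E1A, His-CtBP, 125 nM each); pin 23 nL compound; 2 h at 37 °C, dark; add 5X beads (50 ug/mL); 1 h; read.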
RORg inh = ROR gamma (mouse) transcription inhibition; AID 2551; Drosophila S2 Gal4-RORgamma UAS-luciferase reporter, 20 h; 5.4% of 310,000 active; P51450; Potency, µM (top dose mostly 53.6 µM), hits mostly inhibitors; note: nearly all actives have a fitted effect of over 60% in size
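Luminescence from a UAS-regulated Photinus luciferase reporter in stably transfected Drosophila Schneider cells is measured; decreased signal marks ROR gamma inhibition. Fusion expression is induced by 700 uM copper sulfate for 20 hr.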
Each line names hits and unclear results; the compound was inactive in the other large screens. Hits are enriched below; roughly 5.4% of the tested compounds scored in any of these assays. Unless noted, calls come from the whole dose curve; as a rule, active = well fitted curve in the direction sought with a large enough effect; inconclusive = small, poorly fitted or top-dose-only effect, or another doubt; inactive = no such curve, though single readings can be large; an effect the other way counts as inactive or inconclusive.

COc1ccc([C@]23Cc4cc(OC)c(OC)cc4C(O2)C2=C(CC4(CCCCC4)OC2=O)O3)cc1	none (no result: Six1-Eya2 blk, p53 reactivation, CtBP-E1A inh)
COc1ccc(NC(=O)c2cccc(C#N)c2)cc1NS(=O)(=O)c1ccc(F)cc1	none
O=c1oc2c(CN3CCOCC3)c(O)ccc2c2c1CCCC2	none
O=c1oc2ccc(C#CC3(O)CCCCC3)cc2cc1-n1cc(C2(O)CCCCC2)nn1	none (no result: VP16 counter, RORg inh)
Cc1[nH]c2ccccc2c1C(Nc1nccs1)c1ccncc1 (configuration not stated)	none
O=Cc1ccc(-c2nc3ccccc3s2)o1	VP16 counter 7.9µM, RORg inh 4.5µM
c1ccc(-c2cnc(-c3cccnc3)o2)cc1	p53 reactivation 25.1µM, RORg inh inconclusive
COc1ccc(Oc2ncc3nc(-c4cccs4)c(=O)n(CCC#N)c3n2)cc1	none (no result: Six1-Eya2 blk, p53 reactivation, CtBP-E1A inh)
CS(=O)(=O)NCCSc1cc(C(F)(F)F)nc2ccccc12	none
COc1ccc(CNS(=O)(=O)c2ccc3c(c2)CC(C)N3C(=O)C2CC2)cc1 (configuration not stated)	VP16 counter 18µM, RORg inh inconclusive
CC(C)c1ccc(/C=N/Nc2ccc(C(=O)O)cc2)cc1	VP16 counter 0.251µM, RORg inh inconclusive
COc1ccc(C2=NN(C(=O)CSc3nc4ccccc4s3)C(c3ccc(OC)cc3)C2)cc1 (configuration not stated)	VP16 counter 7.1µM, RORg inh inconclusive
COc1ccc(C(=O)N/C(=C\c2cccc3ccccc23)C(=O)NCCc2c[nH]c3ccccc23)cc1OC	none
COC(=O)C1(C(=O)OC)C[C@H]2CON=C2[C@H]1c1ccccc1	none (no result: Six1-Eya2 blk, p53 reactivation, CtBP-E1A inh)
S=C(NCc1ccco1)Nc1ccc(Cl)cn1	VP16 counter 2.8µM, RORg inh 2.5µM
Cc1cccc(N/N=C(\C=N\N)C(=O)c2ccc(Br)cc2)c1	none (no result: Six1-Eya2 blk, CtBP-E1A inh)
CSc1nc(SCCN(C)C)c2c3c(sc2n1)COC(C)(C)C3	Six1-Eya2 blk inconclusive
COc1ccc(NC(=O)NCc2ccccn2)c(OC)c1	none
CCN(CC)c1ccc(/C=N/NC(=O)c2c(Cl)cnn2C)c(O)c1	Six1-Eya2 blk -89.8, p53 reactivation inconclusive, CtBP-E1A inh -90.9
Cc1ccc2c(c1)/C(=N/OS(=O)(=O)c1ccccc1)CCS2	none (no result: VP16 counter, p53 reactivation, RORg inh)
CCOc1ccccc1Nc1cc2n(c(=O)n1)CCc1cc(OC)c(OC)cc1-2	Six1-Eya2 blk inconclusive, CtBP-E1A inh inconclusive
COc1cc(CNCc2ccccn2)ccc1OCc1cccc(Cl)c1	VP16 counter inconclusive, Six1-Eya2 blk inconclusive, RORg inh 4µM
O=C(COC(=O)c1ccccc1[N+](=O)[O-])Nc1nnc(-c2ccccc2)o1	CtBP-E1A inh inconclusive (no result: VP16 counter, RORg inh)
C=Cc1c(C)c2cc3nc(cc4[nH]c(cc5nc(cc1[nH]2)C(C)=C5CCC(=O)O)c(CCC(=O)OC)c4C)[C@@]1(C)C3=CC=C(C(=O)OC)[C@H]1C(=O)OC (tested in a mixture with another compound)	none (no result: Six1-Eya2 blk, p53 reactivation, CtBP-E1A inh)
Cc1ccc(S(=O)(=O)Oc2ccc(C)cc2/C=N/N=C2\NC(=O)C(C)S2)cc1 (configuration not stated)	VP16 counter 10µM, p53 reactivation inconclusive, RORg inh 13µM
Cc1c(N2CCCC2)cc2c(c1NC(=O)c1ccccc1Cl)C(C)(C)CC2(C)C	RORg inh inconclusive (no result: CtBP-E1A inh)
CSc1ccc(-c2nc(CSCC(=O)NC3CC3)c(C)o2)cc1	VP16 counter inconclusive, CtBP-E1A inh inconclusive, RORg inh 8.9µM
CC(=O)OCCn1c2nc(=O)[nH]c(=O)c-2nc2cc(C)c(C)cc21	none (no result: CtBP-E1A inh)
CCOc1ccc(C2C(C(=O)c3ccc(C)o3)=C(O)C(=O)N2c2nc(C)c(C(=O)OC)s2)cc1 (configuration not stated)	RORg inh 1.1µM (no result: CtBP-E1A inh)
CC(C)N(C)CCOC(=O)C1COc2ccccc2O1 (configuration not stated)	none
CCOC(=O)/C(=N\Nc1ccc(OC)cc1)c1csc(Nc2ccccc2)n1	VP16 counter inconclusive, RORg inh inconclusive
CS(=O)(=O)N1CCC2(CCN(C(=O)Nc3cccc(F)c3)CC2)CC1	none (no result: Six1-Eya2 blk, p53 reactivation, CtBP-E1A inh)
CC(C)CNC(=S)Nc1ccccc1F	VP16 counter 4.5µM, RORg inh 6.3µM
CC(C)(C)NC(=S)NCCc1ccccc1	VP16 counter 7.08µM, p53 reactivation inconclusive, RORg inh 6.31µM
CCOc1ccc(N2C(=O)CC(SCc3nc4ccccc4[nH]3)C2=O)cc1 (configuration not stated)	VP16 counter inconclusive, RORg inh 11µM
O=c1c(O)c(-c2cccs2)oc2ccc(Cl)cc12	VP16 counter inconclusive, RORg inh 11.2µM
COc1ccc(/C=C/C(=O)NC(=S)NNC(=O)c2ccco2)cc1	VP16 counter inconclusive, RORg inh 3.2µM
CCN(c1ccccc1)S(=O)(=O)c1ccc(NC(=O)c2nc(S(C)(=O)=O)ncc2Cl)cc1	VP16 counter 3.16µM, RORg inh 6.31µM
CCCN1/C(=C2/SC(=S)N(CC)C2=O)C=Cc2ccccc21	Six1-Eya2 blk -80, CtBP-E1A inh -70
O=C(N/N=C/c1ccccc1Cl)c1n[nH]c2c1CCCC2	VP16 counter inconclusive, RORg inh 2.8µM (no result: CtBP-E1A inh)
O=C(O)COc1ccccc1/C=N/n1c(C2CCCCC2)n[nH]c1=S	none
O=c1[nH]cnc2sc3c(c12)CCCCC3	none
COc1ccc(-n2c(-c3ccc(Br)cc3)nc(=S)c3c2CCCC3)cc1	VP16 counter 10µM, RORg inh 7.9µM
CCn1c(-c2sc(-c3ccccc3)nc2C)n[nH]c1=S	VP16 counter inconclusive, RORg inh 3.5µM
C/C(=N\S(=O)(=O)c1ccc(C)cc1)NC(=S)Nc1ccccc1	RORg inh 11µM
COc1ccc(CCNC(=O)CSc2nn3c(=O)c(C)nnc3s2)cc1OC	CtBP-E1A inh inconclusive
Cc1ccc(C(=O)N2CCN(S(=O)(=O)N3CCCCC3)CC2)cc1	none
CN(C)c1ccc(/C=C2\Oc3ccc(C#Cc4cccc(N)c4)cc3C2=O)cc1	none (no result: VP16 counter, RORg inh)
CCCCCCCCOc1c(OC)cc(/C=C/C(=O)N2CCN(c3ccc(C)c(C)c3)CC2)cc1OC	none (no result: Six1-Eya2 blk, p53 reactivation, CtBP-E1A inh)
O=C(C1CC1)N1CCc2cc(S(=O)(=O)NCCCN3CCCCC3)ccc21	none
COc1cc(O)c(C(CC(=O)N2CCCC(C)C2)c2ccc3c(c2)OCO3)c(OC)c1 (configuration not stated)	RORg inh 3.5µM
CN1CCN(S(=O)(=O)c2ccc(Sc3nnnn3-c3ccccc3)c([N+](=O)[O-])c2)CC1	VP16 counter inconclusive, RORg inh 7.1µM
[O-][n+]1onc2c1CCc1c-2nn(-c2ccccc2Cl)[n+]1[O-]	VP16 counter 3.2µM, RORg inh 6.3µM
Cc1cc(C)n(-c2nc(SCCN(C)C)c3c4c(sc3n2)CCCC4)n1	VP16 counter 7.9µM, p53 reactivation inconclusive, RORg inh 2.8µM
COc1ccc(C=NNC(=S)NC23CC4CC(CC(C4)C2)C3)cc1OC	none (no result: VP16 counter, p53 reactivation, RORg inh)
NC(CO)c1csc(Nc2ccc(C(F)(F)F)cn2)n1 (configuration not stated)	Six1-Eya2 blk inconclusive, CtBP-E1A inh -74 (no result: VP16 counter, p53 reactivation, RORg inh)
